HT1080 IDH1KD tx: qHTS for induction of synthetic lethality in tumor cells producing 2HG: qHTS for the HT-1080-IDH1KD cell line. HT-1080 IDH1 knockdown viability, ATP luminescence, 48 h. Potency, µM (titrated, usually from 46.1 µM), inactives show at the highest dose activity, negative = toxicity, most hits filed as cytotoxic. actives 2% (n = 360,000). AID 686971, 2013;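 also: potency is read from the fitted curve at half-maximal effect; 0% = DMSO wells and -100% = cell-free medium wells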
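Using the IDH1-knockdown HT-1080 line run in the same batch and compound series as the NT line, viability after 48 h at 37 °C was determined by CellTiter-Glo luminescence and expressed as % activity.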
HT1080NT lethal: qHTS for induction of synthetic lethality in tumor cells producing 2HG: qHTS for the HT-1080-NT fibrosarcoma cell line | HT-1080-NT fibrosarcoma viability, CellTiter-Glo ATP luminescence, 48 h | Potency, µM (doses to about 46.1 µM), without a hit: top-dose activity, negative = less viability, usual class: cytotoxic | actives 1.6% (n = 360,000);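 also: NT is the 2HG producing partner of a matched IDH1 knockdown line; potency is read from the fitted curve at half-maximal effect; 0% = DMSO-treated cells and -100% = media-only wells without cells; nearly all actives have a fitted effect of over 55% in size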
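A 48-hour cytotoxicity screen used HT-1080-NT cells plated 2 hours before compound delivery. ATP-based CellTiter-Glo luminescence measured viability, normalized to DMSO and no-cell controls.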
IL1B secr inh: qHTS for Inhibitors of Inflammasome Signaling: IL-1-beta AlphaLISA Primary Screen; THP-1 LPS/ATP IL-1B secretion, AlphaLISA, 16 h; active compounds read low; activity change, % at 57.5 µM; actives 4.7% (n = 360,000); AID 743279, 2014; in the data active = activity change below about -50%; inconclusive = mostly about -30% to -49%
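Secreted IL-1B measured by AlphaLISA bead assay after 16 h compound exposure of THP-1 cells; compounds (final up to 57.5 uM) added 1 h before LPS (250 ng/mL) and ATP (1.25 mM) stimulation; lower signal means less secretion.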
ELG1 repair inh: qHTS screen for small molecules that inhibit ELG1-dependent DNA repair in human embryonic kidney (HEK293T) cells expressing luciferase-tagged ELG1; Potency, µM (series often up to 46.1 µM), for the others: top-dose activity change, negative = inhibition, usual class: inhibitors; actives 2.3% (n = 330,000); HEK293T ELG1-luciferase reporter, luminescence, 16 h; DNA damage induced by 5-fluorouridine; AID 504467, 2011; also: potency is read from the fitted curve at half-maximal effect; nearly all actives have a fitted effect of over 55% in size
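Overnight (16 hr) co-exposure of 2,000 cells/well to 5-fluorouridine and compound at 37 °C preceded detection. Luciferase was quantified via ONE-Glo luminescence; loss of signal denotes inhibition.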
TDP1 cell noCPT: qHTS for Inhibitors of human tyrosyl-DNA phosphodiesterase 1 (TDP1): qHTS in cells in absence of CPT; DT40 Tdp1-/- hTDP1 cells, no CPT, ATP luminescence, 48 h; Potency, µM (top dose mostly 46.2 µM), for inactives: at the top dose activity change, negative = growth inhibition, actives largely listed as inhibitors; actives 15% (n = 420,000); also: potency is read from the fitted curve at half-maximal effect; nearly all actives have a fitted effect of over 55% in size
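Compound effects on proliferation are scored in DT40 Tdp1-/-;hTDP1 cells in the absence of CPT. ATP levels (CellTiter-Glo luminescence) are recorded after a ≥48 hr, 37 °C incubation.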
DT40 TDP1 CPT: qHTS for Inhibitors of human tyrosyl-DNA phosphodiesterase 1 (TDP1): qHTS in cells in presence of CPT; actives 12% (n = 420,000); Potency, µM (doses to about 46.2 µM), without a hit: at the top dose activity change, negative = growth inhibition, hits mostly inhibitors; chicken DT40 Tdp1-/-;hTDP1 cells + 20 nM CPT, ATP luminescence, 48 h; also: potency is read from the fitted curve at half-maximal effect; nearly all actives have a fitted effect of over 55% in size
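Chicken DT40 Tdp1-/- cells complemented with human TDP1, 400 cells/well, exposed to compounds plus 20 nM camptothecin for at least 48 h at 37 C; viability read as ATP content by CellTiter-Glo luminescence.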
* hit, by the source's call; ? = inconclusive; · = not tested or not shown; [ ] = dose if it differs, or a comment. This is a sample that favours compounds with a hit; in the whole collection about 19% have one here. Unless noted, calls follow the shape of the dose curve; as a rule, active = well fitted curve in the direction sought with a large enough effect; inconclusive = small, poorly fitted or top-dose-only effect, or another doubt; inactive = no such curve, though single readings can be large; an effect the other way counts as inactive or inconclusive. Unless noted, % is scaled to controls: 0 for no effect and ±100 for the full control effect.

SMILES | HT1080 IDH1KD tx | HT1080NT lethal | IL1B secr inh | ELG1 repair inh | TDP1 cell noCPT | DT40 TDP1 CPT
CCOC(=O)c1cc(-c2ccccc2)n(CCC(=O)NCc2ccccc2Cl)c1C | · | · | · | · | 13µM* | ?
Cc1c(C(=O)Nc2ccc(F)cc2F)nnn1-c1ccccc1Br | · | · | · | · | 13µM* | 10.3µM*
Cc1csc(NC(=O)Cc2ccc(F)cc2)n1 | 22.0% | 17.6% | -3.2 | ? | -6.5% | 9.0%
CCCCOC(=O)c1ccc(N=Nc2c(C)c(C#N)c(O)[nH]c2=O)cc1 | -4.4% | -5.9% | 47.4 | 15.7% | 23.1µM* | ?
COc1ccccc1N1CCN(C(=O)c2cc3cc(F)ccc3[nH]2)CC1 | -9.4% | ? | ? | -20.3% | 23.1µM* | ?
O=C(COc1ccccc1C(=O)Nc1ccccc1)NC1CCCCC1 | -18.3% | -20.6% | · | · | ? | ?
COc1cc2c(cc1OC)C1=NC(=O)CN1C(SCc1ccccc1)=N2 | -3.4% | -2.4% | -9.1 | -15.4% | 9.2µM* | 18.4µM*
CCc1ccc(CN(C)C(=O)CCc2nnc(CCc3cccc(OC)c3)o2)nc1 | 3.2% | -2.3% | 34.2 | -3.9% | ? | ?
COc1cc(/C=C/C(=O)OCC(=O)N2c3ccccc3NC(=O)C2(C)C)cc(OC)c1OC | ? | ? | -65.3* | 10.3µM* | 10.3µM* | 18.4µM*
CCc1nc2c(OCC(=O)c3ccc(F)cc3)cccn2c1N(C)C(=O)COc1ccccc1 | 1.9% | -18.6% | -15.0 | · | 20.6µM* | ?
O=C(c1ccccc1)c1cc(Cl)ccc1N1C(=O)C=CC1=O | 23.1µM* | 18.4µM* | -80.5* | ? | 1.16µM* | 2.31µM*
O=C(c1ccc2c(=O)n(CCc3ccccc3)c(=O)[nH]c2c1)N1CCN(c2ccc(F)cc2)CC1 | -15.3% | -9.4% | -7.8 | ? | 13µM* | 11.6µM*
COCCn1c(-c2ccc3ccccc3c2)nc2c1c(=O)[nH]c(=O)n2CC(C)C | -12.3% | -12.2% | -2.2 | ? | 23.1µM* | ?
CCCCCNC(=O)Cc1ccc(S(=O)(=O)N2CCOCC2)s1 | -0.5% | -0.8% | 1.4 | 7.1% | -4.7% | 12.2%
Cc1ccc(CSc2nnc(-c3ccncc3)o2)c(C)c1 | -4.2% | 6.0% | -4.9 | -14.2% | ? | 2.2%
COc1ccccc1CNC(=O)COC(=O)c1cccc(S(=O)(=O)N2CCOCC2)c1 | 10.9% | 15.1% | 2.6 | -0.4% | -2.7% | -22.6%
CCc1ccc(C2C(C(=O)Nc3ccc(Cl)cc3)=C(C)Nc3ncnn32)cc1 (stereo unspecified) | · | · | · | · | -17.8% | ?
Fc1ccc(Nc2nc(SCc3ccc(Cl)cc3)nc3ccccc23)cc1 | · | · | · | · | -101.7% | ?
O=C(Oc1cccc2ccccc12)c1cc(Cl)nc2ccccc12 | 6.1% | 6.3% | 20.4 | 4.6% | ? | -26.0%
CC(C)C[C@@H](CN1CCC[C@@H]1CN1C(=S)NC[C@@H]1Cc1ccc(O)cc1)N1C[C@H](Cc2ccc(O)cc2)N(CC2CCCCCC2)C1=S | 18.4µM* | ? | -82.3* | · | 16.4µM* | 18.4µM*
COc1ccc2[nH]cc(CCNS(=O)(=O)c3ccccc3)c2c1 | -11.8% | -3.1% | -9.3 | 0.4% | ? | -1.2%
CCc1nn(CC(=O)NCc2ccc(OC)cc2OC)c(=O)c2cc3c(OC)cccc3n12 | · | · | · | · | -7.8% | 6.1%
C(=Cc1cnnc2ccccc12)c1ccccc1 | -4.0% | -20.1% | -62.7* | · | ? | ?
COc1ccc(N2CCN(S(=O)(=O)CCNC(=O)COc3ccccc3F)CC2)cc1 | · | · | · | · | -26.1% | 2.1%
Cc1sc2ccccc2[n+]1CC(=O)c1ccccc1 | -3.5% | 1.6% | ? | 5.1% | 18.4µM* | ?
SMILES | HT1080 IDH1KD tx | HT1080NT lethal | IL1B secr inh | ELG1 repair inh | TDP1 cell noCPT | DT40 TDP1 CPT
Cc1cccc(OCCCCc2c(C)n[nH]c2C)c1C | ? | ? | -9.7 | -12.6% | ? | 11.6µM*
O=C(Nc1nnc(-c2ccccc2)s1)C1CCCN(C(=O)c2ccoc2)C1 (stereo unspecified) | · | · | · | · | -24.8% | ?
COc1ccc(C(=O)NCc2c(C)nn(Cc3ccccc3)c2C)cc1S(=O)(=O)N1CCOCC1 | ? | ? | -10.4 | ? | ? | 10.3µM*
COc1cc(-c2nc(SCC(=O)Nc3ccc4c(c3)OCO4)c(-c3ccccc3)[nH]2)cc(OC)c1OC | · | · | · | · | 16.4µM* | ?
O=C(COC(=O)c1ccccc1O)NC12CC3CC(CC(C3)C1)C2 | -3.1% | 1.0% | 1.1 | ? | 18.4µM* | 11.6µM*
O=C1Nc2ccccc2Oc2cc(Oc3ccc(Cl)cc3)ccc21 | · | · | · | · | ? | -25.1%
O=C1c2c(O)cccc2[C@H]([C@@H]2O[C@H](CO)[C@@H](O)[C@H](O)[C@H]2O)c2cc(CO)cc(O)c21 | · | · | · | · | -0.4% | -18.4%
Oc1ccc(-c2csc(Nc3ccccn3)n2)c(O)c1 | ? | ? | -4.3 | ? | ? | ?
OC[C@@H]1[C@@H](c2ccc(F)cc2)C(c2cccc(Cl)c2)=NN1c1ccccc1 | -21.5% | -20.9% | ? | -14.8% | 23.1µM* | 20.6µM*
COc1ccc(CCNC(=O)C(=O)NCC2CCCN2S(=O)(=O)c2ccc(OC)cc2)cc1 (stereo unspecified) | 0.0% | 2.8% | -12.4 | 20.6µM* | ? | ?
O[C@@H]1CN(CC2CCCCC2)[C@@H](c2ccccc2)C[C@H]1n1cc(C2CC2)nn1 | 4.4% | 5.7% | 2.6 | · | 8.2µM* | ?
COC(=O)c1ccccc1NC(=O)c1cc(-c2ccc(Cl)cc2)on1 | · | · | · | · | -1.0% | -15.5%
